Screening results as filed in PubChem BioAssay.
Cycloheximide cs: affects cycloheximide protein synthesis inhibition readout, counter-screen; AID 2314; 300,000 compounds, 12% hits; max response, %; cell reporter, cycloheximide protein synthesis inhibition counterscreen; in the data active = max response mostly above about 13%, no sharp cut-off; inactive = mostly below about 14%; also: read at 38.3 µM for the half of the compounds with a filed dose; 0% is about no effect
Shiga inhibitor: blocks Shiga toxin action in Vero cells. 290,000 compounds, 9.2% hits. Vero cells, Shiga toxin protein synthesis inhibition reporter. inhibition, % at 38.7 µM; in the data active = inhibition mostly above about 28%, no sharp cut-off; inactive = mostly below about 43%; also: 0% is about no effect
NS1 inh: influenza NS1 inhibition | Potency, µM (titrated, usually from 46.1 µM), without a hit: at the top dose activity, positive = more growth | 270,000 compounds, 0.4% hits; calls by dose curve; also: potency is read from the fitted curve at half-maximal effect; actives are rising curves; nearly all actives have a fitted effect of over 50% in size
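Growth recovery, yeast-based: influenza A NS1 expressed in S. cerevisiae causes slow growth, and suppressors are detected by OD600. The parent strain without NS1 is used as positive control.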
LmPK inhibitor: blocks Leishmania mexicana pyruvate kinase activity | purified LmPK, Kinase-Glo ATP luminescence, 1 h | Q27686 | 290,000 compounds, 0.37% hits | Potency, µM (titrated, usually from 57.5 µM), inactives show at the top dose activity change, negative = inhibition, hits mostly inhibitors; also: potency is read from the fitted curve at half-maximal effect; % is scaled to controls: 0 for no effect and ±100 for the full control effect
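Kinase-Glo luminescence read after 1 h RT reaction of 0.1 nM LmPK with 0.5 mM PEP and 0.1 mM ADP. Activity scaled between uninhibited and enzyme-free controls.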
Giardia FBPA inh: blocks Giardia fructose-bisphosphate aldolase activity. 290,000 compounds, 0.71% hits. purified Giardia FBPA. Potency, µM (doses to about 59.6 µM), inactives show at the top dose activity, negative = inhibition, usual class: inhibitors; also: potency is read from the fitted curve at half-maximal effect; % is scaled to controls: 0 for no effect and ±100 for the full control effect; nearly all actives have a fitted effect of over 55% in size
Target sequence (A8B2U2 whole entry, looked up): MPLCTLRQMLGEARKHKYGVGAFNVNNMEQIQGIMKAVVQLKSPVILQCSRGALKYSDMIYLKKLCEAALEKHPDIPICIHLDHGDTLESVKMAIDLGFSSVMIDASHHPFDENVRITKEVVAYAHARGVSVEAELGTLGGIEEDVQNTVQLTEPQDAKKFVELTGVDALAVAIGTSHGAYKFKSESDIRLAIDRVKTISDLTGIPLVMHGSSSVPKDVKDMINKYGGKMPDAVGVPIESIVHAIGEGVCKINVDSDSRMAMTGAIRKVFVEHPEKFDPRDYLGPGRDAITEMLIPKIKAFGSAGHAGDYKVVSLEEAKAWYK
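40 nM FBPA preincubated 10 min at RT with compound (up to 57.5 uM final), then substrate plus GAPDH/TPI/NAD/arsenate coupling and diaphorase/resazurin added. Fluorescence read after 20 min at RT, 525/598 nm.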
* hit, by the source's call; i = inactive; u = inconclusive; x = not tested or not shown; [ ] = remark or other dose. Rows were chosen to be rich in hits. Some 14% of all compounds tested hit in one or more screens of this group. Unless noted, calls follow the shape of the dose curve; as a rule, active = well fitted curve in the direction sought with a large enough effect; inconclusive = small, poorly fitted or top-dose-only effect, or another doubt; inactive = no such curve, though single readings can be large; an effect the other way counts as inactive or inconclusive.

SMILES	Cycloheximide cs	Shiga inhibitor	NS1 inh	LmPK inhibitor	Giardia FBPA inh
CCc1n[nH]c(=S)n1/N=C/c1c(O)ccc2ccccc12	-1	x	-5%	43%	-12%
O=c1cc(-c2ccc3c(c2)OCO3)oc2ccccc12	21*	35	13%	0%	5%
Cn1c(/C=C/c2cccc([N+](=O)[O-])c2)nc2ccccc2c1=O	-2	-14	-1%	6%	4%
CCCn1nnc(NC(=S)NC(=O)Cc2ccccc2)n1	7	19	11%	0%	u
Cc1ccc(S(=O)(=O)N(C)C)cc1NC(=O)C(C)N(C)CCOc1ccc(Cl)cc1 (configuration not stated)	-2	2	-28%	5%	-6%
CC(=O)Nc1ccc(C(=O)NNC(=O)c2cccc(C)c2)cc1	2	12	-10%	-6%	-2%
COc1ccc(/C(C)=N/Nc2nc3ccccc3n3cnnc23)cc1OC	19*	40*	-2%	-5%	u
C=CCn1cccc(C(=O)Nc2cc(OC)c(OC)c(OC)c2)c1=O	2	-3	x	-3%	0%
COc1ccc(/C(N)=N/OC(=O)CCC2CCCC2)cc1	10	58	-13%	2%	-1%
Cn1cccc1C(=O)OCc1ccc(F)cc1	19*	50	-2%	1%	0%
Cc1cccc(C(=O)O/N=C/c2c(Cl)n(C)c3ccccc23)c1	1	17	-2%	7%	0%
O=C(OCc1nnc(-c2ccccc2)o1)c1ccccc1	29*	90*	-6%	-27%	3%
Cc1ccccc1Oc1nc(-c2ccccn2)nc2ccccc12	39*	46*	-50%	0%	3%
COc1ccc(/C(N)=N/OC(=O)CSc2ccccc2)cc1OC	55*	68	-12%	9%	-3%
CCC(=O)Nc1sc2c(c1C(N)=O)CCN(Cc1ccccc1)C2	13*	24*	-3%	1%	u
CCCCc1cc(=O)oc2cc(C)cc(OCC(=O)NCc3ccccn3)c12	-4	6	-1%	0%	-7%
COc1cc(C(Nc2ccccn2)c2c(NC(=O)c3ccco3)sc(C)c2C)cc(OC)c1OC (configuration not stated)	29*	76*	-15%	-3%	2%
COc1cc(/C=C2\SC(N3CCC(C)CC3)=NC2=O)ccc1O	42*	15	-10%	10%	-14%
C/C(=N\NC(=O)c1ccc(O)cc1)c1cc2ccccc2o1	29*	59*	x	1%	-1%
O=C(NCc1ccccc1)c1cccnc1	1	-9	2%	1%	-8%
CCOc1cc(C(=O)N/N=C(\C)Cc2ccc(OC)cc2)cc(OCC)c1OCC	-3	-18	10%	-1%	-6%
COC(=O)c1ccc(OCC(=O)N2CCCc3ccccc32)cc1	0	-3	-14%	-7%	8%
O=C(COC(=O)c1ccccc1Br)Nc1ccc(F)cc1	36*	98*	-5%	0%	-9%
CC(=O)Nc1nc(C)c(-c2nc3ccc([N+](=O)[O-])cc3[nH]2)s1	17*	37	-3%	1%	2%
S=c1[nH]c(-c2ccccc2)cn1/N=C/c1ccncc1	1	21	0%	4.5µM*	-1%
SMILES	Cycloheximide cs	Shiga inhibitor	NS1 inh	LmPK inhibitor	Giardia FBPA inh
Nc1n[nH]c(N)c1N=Nc1cccc(C(F)(F)F)c1	15	22	-1%	3%	6%
CCc1nnc(NS(=O)(=O)c2ccc(N/C=C\C(=O)c3ccc(C)cc3)cc2)s1	28*	103*	-52%	4%	9%
CNC(=O)CSc1cnc2ccccc2n1	-2	15	x	2%	4%
COc1ccc(C2C(C(=O)c3ccccc3)N3c4ccccc4C=CC3C2[N+](=O)[O-])cc1 (configuration not stated)	22*	24	8%	3%	-14%
NC(=O)c1ccccc1NC(=O)CCc1ccccc1	29*	52	-9%	0%	-3%
COc1ccc(NC(=S)N2CCN(S(=O)(=O)c3ccccc3)CC2)cc1OC	-3	-3	8%	6%	-6%
C=CCn1c(-c2cccc([N+](=O)[O-])c2)n[nH]c1=S	6	-4	x	-21%	-13%
CCOc1ccc2nc(N3CCC(C(=O)N4CCN(c5ncccn5)CC4)CC3)sc2c1	26*	39	-53%	4%	-3%
CCOc1ccc(-c2nc(CCl)cs2)cc1	34*	153*	x	-16%	0%
COc1ccc(NC(=O)c2cc(-c3ccccc3)on2)cc1	19*	x	-9%	36%	3%
Cc1cccc(NC(=O)c2cnc3n(c2=O)CCS3)c1	21*	17*	-3%	-4%	-4%
O=C(Nc1ccc2c(c1)OCCO2)c1cc(-c2ccccn2)nc2ccc(Br)cc12	18	41	6%	0%	-2%
COc1cc(OC)c(NC(=O)CCCNC(=O)Cn2cnc3sc(C)c(C)c3c2=O)cc1Cl	-5	-3	20%	-7%	5%
CCOC(=O)c1ccc2nc(NC(C)=O)sc2c1	48*	56	x	-11%	1%
O=C(Nc1cccc2cccnc12)c1cccs1	37*	79	x	x	x
CCOC(=O)c1c(C)[nH]c(N=Nc2ccccc2)c1C	54*	82*	-82%	5%	-10%
CCCOC(=O)c1ccc(NC(=O)c2cc(Cl)ccc2OC)cc1	-4	-10	-27%	-3%	-1%
O=C1NN(c2ccccc2)C(=O)/C1=C\c1ccccc1	1	-1	18%	-4%	u
CC1Oc2ccccc2N(CC(=O)c2ccccc2)C1=O (configuration not stated)	23*	27	u	-5%	-12%
CSC1=NSC2=NC(=O)/C(=C/c3coc4ccc(O)cc4c3=O)C(=N)N12	-2	-29	10%	2%	-15%
COc1ccc(-c2cn3cc(C(=O)NN)ccc3n2)cc1	24*	42*	15%	-3%	-12%
C=CCn1c(SCC(=O)Nc2cc(C)on2)nc2c([nH]c3ccccc32)c1=O	-2	-3	-6%	-6%	x
COCCNC(=O)c1cccc(OC2CCN(Cc3ccc(C(C)C)cc3)CC2)c1	-1	x	1%	-7%	-3%
N#Cc1nc(-c2cccs2)oc1NCc1ccco1	18*	28	-53%	5%	-1%
Cc1ccccc1NC(=O)NNC(=O)c1ccc2ccccc2c1	0	-7	15%	7%	2%
N[C@@](CCc1ccccc1)(C(=O)O)c1ccccc1	x	x	-7%	x	x
